# Source: PubChem BioAssay (NCI)
# About 83,000 compounds went through this panel and 20% of them were active in at least one assay; those are over-represented in the sample as a whole.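 Negative percent growth values reflect cell death: -40 means 40% of the cells present at the start died, and -100 means all died.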 Unmarked numbers belong to inactive results. Active and inactive are the calls of the source. Rule for the calls: active = growth percent below 10; inactive = the rest.
# System: UO-31 renal
# Test: NCI-60 one-dose screen, 48 h (100 = growth as untreated, 0 = no growth, -100 = all killed)
# Conditions: 10 µM unless noted
row,SMILES,growth
1,COc1ccc(C(=O)c2cc(OC)c(OC)c(OC)c2)cc1/C=C/C(=O)c1ccc(OC)c(OC)c1,26.3%
2,COc1c(NC[C@H]2OC(O)[C@H](O)[C@@H](O)[C@@H]2O)c(=O)c1=O (some centres undefined),86.7%
3,COc1cccc(/C=C/c2c(C(=O)O)cccc2[N+](=O)[O-])c1OC,87.1%
4,COc1ccc(OC)c(C(=O)c2oc3ccc(Br)cc3c2N)c1,27.5%
5,Nc1c(C(=O)Nc2ccccc2)sc2nc3c(cc12)CN(Cc1ccccc1)CC3,49.8%
6,CN=S(=O)(NC(=O)c1ccc(Cl)cc1Cl)c1ccc(Br)s1 (centres undefined),89.4%
7,CC(C)C[C@H](NC(=O)[C@H](Cc1ccccc1)n1ccc(N2CCCCC2)cc1=O)B(O)O,-37.2% (active)
8,COc1ccc(-c2cn[nH]c2-c2cc(OC)c3c(c2)OCO3)cc1,27.8%
9,COc1ccccc1CNCCCN1C(=O)c2ccc3c4c(ccc(c24)C1=O)C(=O)N(CCCNCCCCNCCCCN)C3=O,8.57% (active)
10,Nc1c(C(=O)c2ccc(F)cc2)sc2nc3c(cc12)CCCC3,75.3%
11,COc1cccc(C2CC(=O)Nc3c2c(C)nn3-c2nc3ccccc3[nH]2)c1OC (centres undefined),73.1%
12,COc1ccc(NC(=O)CSc2nc3ccc(Cl)cc3c(=O)n2-c2ccccc2C(F)(F)F)c(OC)c1OC,77.6%
13,Cc1cc(C)c(NC(=O)c2sc3nc4c(cc3c2N)CN(Cc2ccccc2)CC4)c(C)c1,26.5%
14,CC(C)[C@H](CO)Nc1nc(Nc2ccc(C(=O)NCCNS(=O)(=O)c3cccc4c(N(C)C)cccc34)c(Cl)c2)c2ncn(C(C)C)c2n1,77.2%
15,COc1ccc(C(=O)c2cc(OC)c(OC)c(OC)c2)cc1/C=C/C(=O)c1ccc2c(c1)OCO2,-9.84% (active)
16,Cc1ccc(Oc2nc3ccccc3cc2-c2nnc(Cn3c(COc4ccccc4)nc4ccccc43)o2)cc1,8.45% (active)
17,Nc1c(C(=O)Nc2ccccc2)sc2nc3c(cc12)CCCCC3,21.5%
18,CC(C)C[C@H](NC(=O)Cn1ccc(NCc2ccccc2)cc1=O)B(O)O,-40.5% (active)
19,CC(C)(C)c1ccc(S(=O)(=O)Oc2ccc3c4c(c(=O)oc3c2)CCCCC4)cc1,43.4%
20,COc1cc(-c2nc(-c3nc4ccccc4[nH]3)cc3c2[nH]c2ccccc23)cc(OC)c1OC,24.3%

row,SMILES,growth
1,O=C(Nc1ccc(OCc2nnc(-c3ccc(Cl)cc3)o2)c(F)c1)Nc1ccc(Cl)c(Cl)c1,56.3%
2,COc1ccc(/C=C/C(=O)c2ccc(B(O)O)cc2)cc1O,60.8%
3,COc1ccc(/C=C/C(=O)c2cc(OC)c(OC)c(OC)c2)cc1OCc1cn(Cc2ccc(F)cc2)nn1,30.8%
4,CC(C)(C)OC(=O)N[C@@H](Cc1ccccc1)C(=O)N(Cc1ccccc1)C1(C(=O)NCc2ccccc2)CCN(Cc2ccccc2)CC1,15.5%
5,COC(=O)c1cc(-c2cccs2)c(C#N)c(N)c1C#N,92.7%
6,CCN(CC)P(=O)(N(CC)CC)N(CCCSC/C=C(\C)CC/C=C(\C)CCC=C(C)C)CCCN1CCN(C)CC1,92.8%
7,O=C(O)c1cccc([N+](=O)[O-])c1/C=C/c1ccccc1,92.9%
8,Cc1ccc(C(=O)c2sc3nc4c(cc3c2N)CCCC4)c(C)c1,30.8%
9,COc1cc(/C=C\c2cc(OC)c(OC)c(OC)c2)cc(N/C=C\C(=O)c2c[nH]c3ccccc23)c1OC,-93% (active)
10,COc1cc(C(=O)/C=C/c2cc(C(=O)c3cc(OC)c(OC)c(OC)c3)ccc2OC)ccc1N,-86.7% (active)
11,CC(C)C[C@H](NC(=O)[C@@H](Cc1ccccc1)n1ccc(Nc2ccccc2)cc1=O)B(O)O,-44% (active)
12,COc1ccc(Cn2c(SC)nc(=O)n(Cc3ccc(Cl)cc3)c2=O)cc1,68.3%
13,COc1ccc(Cn2cc(COc3cc(/C=C/C(=O)c4cc(OC)c(OC)c(OC)c4)ccc3OC)nn2)cc1,37.8%
14,O=c1oc2cc(OS(=O)(=O)c3ccccc3)c(Cl)cc2c2c1CCCCCC2,71.5%
15,COc1ccc(-c2nc(-c3nc4ccc(F)cc4[nH]3)cc3c2[nH]c2ccccc23)cc1,7.03% (active)
16,COc1ccc(C2CC(=O)Nc3c2c(C)nn3-c2nc3ccccc3[nH]2)cc1OC (centres undefined),52.4%
17,COc1ccc(NC(=O)CSc2nc3ccccc3c(=O)n2-c2ccccc2C(F)(F)F)c(OC)c1OC,91.9%
18,COc1ccc(C(=O)/C=C/c2cc(C(=O)c3cc(OC)c(OC)c(OC)c3)ccc2OC)cc1,53.7%
19,COc1ccc(C(=O)/C=C/c2ccc(/C=C/c3cc(OC)c(OC)c(OC)c3)cc2)cc1,40.6%
